“And” between values parts separate entries of the source, which are not always exact repeats. Identical values can stand only once. Among all 220,000 compounds or so, about 2,000 (0.91%) were called active. Not shown: some 2% with an inconclusive outcome. Not all results are given here. Measured potencies and affinities stand elsewhere. Values without a mark were called inactive. No stated cut-off is given here; in the data, inconclusive means inhibition above about 80% without an active follow-up result; inactive means below that; test concentration not stated here.
Experiment: M. tuberculosis H37Rv growth inhibitors, H37Rv strain (AID 1626);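 further: bacteria incubated seven days before Alamar blue readout; 0% = bacteria only wells and 100% = bacteria with antibiotic wells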
Conditions: hits give high values, concentration not given here

SMILES	inhibition
Cn1cnc([N+](=O)[O-])c1Nc1cccc(O)c1	-3.69%
Cc1cccc(Nc2nc(NCc3ccco3)nc(N3CCOCC3)n2)c1	-1.15%
CC(=O)CSc1nc2ccc(Nc3nc(N4CCOCC4)nc(N4CCOCC4)n3)cc2s1	4.02%
O=C(CSc1nc2ccc(Nc3nc(N4CCCC4)nc(N4CCCC4)n3)cc2s1)NCc1ccco1	68.7%
COc1ccc(Nc2nc(NCc3ccco3)nc(N3CCOCC3)n2)cc1	-1.04%
O=C(Cn1c[n+](CC(=O)c2ccc([N+](=O)[O-])cc2)cn1)c1ccc([N+](=O)[O-])cc1	-5.51% and -5.64%
O=C(Cn1cc[n+](Cc2ccccc2)c1)c1ccc([N+](=O)[O-])cc1	14%
Cc1ccc2oc(=O)c(/C=C(\O)c3sc(C)nc3C)nc2c1	-8.77%
O=c1oc2cc([N+](=O)[O-])ccc2nc1/C=C(\O)c1cccc(Br)c1	-3.89%
O=c1oc2cc([N+](=O)[O-])ccc2nc1/C=C(O)/C=C/c1ccccc1	-2.36%
Cc1ccc2oc(=O)c(/C=C(\O)c3cccs3)nc2c1	-2.1%
O=c1oc2ccccc2nc1/C=C(O)/C=C/c1ccc(F)cc1	63.9%
Cc1ccc2oc(=O)c(/C=C(\O)c3ccccc3)nc2c1	-10.4%
C/C(O)=C\c1nc2ccccc2oc1=O	75.9%
Cc1ccc(/C(O)=C/c2nc3cc(C)ccc3oc2=O)cc1	16.9%
C=CCc1cc(OC)ccc1OCCOCCN1CCc2ccccc2C1	6.94%
COc1cccc(CNc2ccc(F)c(Cl)c2)c1	12.1%
OCCC1CN(Cc2cccnc2)CCN1CCc1ccccc1 (stereo unspecified)	-0.305%
COc1ccc(-c2c[n+](CC(=O)N3c4ccccc4Sc4ccccc43)c3n2CCC3)cc1	78.6%
O=C(C[n+]1cc(-c2ccccc2)n2c1CCC2)c1cccs1	-2.31%
O=C(C[n+]1cc(-c2ccc(F)cc2)n2c1CCC2)c1cccs1	0.03%
O=C(C[n+]1cc(-c2ccccc2)n2c1CCC2)OCc1ccccc1	-7.15%
O=C(C[n+]1cc(-c2ccccc2)n2c1CCCCC2)c1ccc(Cl)cc1	18.6%
O=C(C[n+]1cc(-c2ccc(Cl)cc2)n2c1CCCCC2)c1ccccc1	-4.68%

SMILES	inhibition
Cc1ccc(-c2c[n+](CC(=O)c3cccs3)c3n2CCC3)cc1	18.1%
O=C(C[n+]1cc(-c2ccc(F)cc2)n2c1CCC2)OCc1ccccc1	-9.6%
O=C1CC(SCCc2nc3ccccc3[nH]2)C(=O)N1c1ccc(F)cc1 (stereo unspecified)	-1%
CS(=O)(=O)N(CC(=O)NC1CCCC1)Cc1ccc(Cl)cc1	-2.78%
Cc1nc(Cl)c(C(=O)NC(C)(C)C)c(C)c1Cl	-4.14%
COc1ccc(N2C(=O)CCC(C(=O)NCc3ccccn3)C2c2ccc(OC)c(OC)c2)cc1 (stereo unspecified)	-14.1%
CC(=O)N1CCN(c2ccc([N+](=O)[O-])cc2C=C2C(=O)NC(=O)NC2=O)CC1	7.44%
CSc1nc2ccccc2n1CC(=O)Nc1ccccc1	-4.24%
Cc1[nH]c2ccc(C(=O)OCCN(C)C)cc2c1C	-4.75%
O=C(C[n+]1cc(-c2ccc(Cl)c(Cl)c2)n2c1CCC2)c1cccs1	3.68%
O=C(C[n+]1cc(-c2ccc(Cl)c(Cl)c2)n2c1CCC2)OCc1ccccc1	4.51%
CCOCCCNCc1ccc(OC)cc1	-2.12%
N#Cc1nc(-c2ccccc2F)oc1NCCc1ccccn1	4.27%
Cc1cc(C)cc(NC(=O)Nc2ccc3c(c2)N(C)C(=O)CS3)c1	1.91%
CCC1CCC/C1=N\NC(=O)c1cc(C)[nH]n1 (stereo unspecified)	-7.04%
NNC(=O)COc1ccccc1[N+](=O)[O-]	-1.65%
CC(C)(C)C(=O)COc1ccccc1[N+](=O)[O-]	0.09%
CC(C)(Oc1ccc(Cl)cc1)C(=O)N/N=C/c1cn[nH]c1-c1ccccc1	-0.17%
CC1CCC2(CC1)OCC1(CCC3(COC4(CCC(C)CC4)OC3)C1=O)CO2 (stereo unspecified)	-1.15%
CCCCOc1ccc(C(=O)NCC(=O)NCC(=O)OCC)cc1	5.43%
CCOC(=O)CNC(=O)CNC(=O)c1ccc(OC)cc1	-5.13%
Cc1ccc(S(=O)(=O)N(C)C)cc1-n1c(SCC(=O)Nc2ccccc2)nc2ccccc2c1=O	1.63%
Cn1ccnc1Sc1cc(NCCCO)c([N+](=O)[O-])c2nonc12	2.79%
CCOC(=O)N1CCN(c2cc(NCCO)c([N+](=O)[O-])c3nonc23)CC1	-2.1%

SMILES	inhibition
Cc1nnc(Sc2cc(NCCCO)c([N+](=O)[O-])c3nonc23)s1	-2.43%
Cc1nnc(Sc2cc(NCCO)c([N+](=O)[O-])c3nonc23)s1	-7.45%
COC(=O)CNC(=O)COC(=O)/C=C/c1ccccc1[N+](=O)[O-]	3.19%
Cc1ccc(S(=O)(=O)NCCc2nnc3ccc(NCCCOC(C)C)nn23)cc1	0.94%
CC1(c2ccc([N+](=O)[O-])cc2)CC(C)(C)N(C(=O)c2ccccc2)c2ccccc21 (stereo unspecified)	6.73%
CC1(c2cc([N+](=O)[O-])cc([N+](=O)[O-])c2)CC(C)(C)N(C(=O)c2ccccc2)c2ccccc21 (stereo unspecified)	2.82%
CC(=O)C1=C(O)C(=O)N(Cc2ccco2)C1c1ccc2c(c1)OCO2 (stereo unspecified)	-9.04%
CC(C)NC(=O)C(=O)NCCc1ccc(Cl)cc1	-1.47%
CCOC(=O)c1c(C)[nH]c(NC(=O)Nc2c(C)n(C)n(-c3ccccc3)c2=O)c1C	-2.03%
COc1ccc(O)c2c(=O)c3c(OC)cc4c(c3oc12)C1C=COC1O4 (stereo unspecified)	-3.61%
CSc1ccccc1C(=O)C1CCCN(Cc2cnn(-c3ccccc3)c2)C1 (stereo unspecified)	0.775%
Cn1cc(CN2CCCC(C(=O)c3ccc(-c4ccccc4)cc3)C2)cn1 (stereo unspecified)	-1.15%
Cc1ccc(NC(=O)/C=C\C(=O)NCC(=O)O)cc1	-2.38%
COC(=O)C1=C(C(=O)OC)[C@@H]2Nc3ccccc3[C@@]23C[C@@H](C(=O)OC)N(C(=O)c2ccco2)C3=N1	-1.72%
O=C(NCc1ccco1)c1cc([N+](=O)[O-])ccc1Cl	-6.78%
O=C(NCc1cn(-c2ccccc2)nc1-c1ccccc1)c1cccc([N+](=O)[O-])c1	10.1%
O=C(NCc1cn(-c2ccccc2)nc1-c1ccccc1)c1ccc([N+](=O)[O-])cc1	-4%
Cc1ccc(C(=O)NCc2ccco2)cc1[N+](=O)[O-]	0.79%
CCOc1ccc(-c2cnc(N)n2C)cc1	5.53%
Cc1ccc(CSCCNC(=O)CN(c2cccc([N+](=O)[O-])c2)S(C)(=O)=O)cc1	0.16%
Cc1noc(C)c1COC(=O)C1(c2cccc(F)c2)CCCC1	5.81%
CCOC(=O)CC(=O)CSc1ncnc2c1nnn2-c1ccc(OC)cc1	0.52%
COC(=O)c1cccc(COC(=O)c2cccnc2SC)c1	5.06%
Cc1nn(C)c2ncc(C(N)=O)c(Oc3ccc(Cl)cc3)c12	-11.3%

SMILES	inhibition
Cc1nc(-c2ccc(Cl)cc2)sc1C1(C)CC(c2cccc([N+](=O)[O-])c2)=NO1 (stereo unspecified)	-8.66%
Cc1ccccc1CN(c1ccc(C(=O)NCc2cccnc2)cc1)S(C)(=O)=O	-13.5%
Cc1ccc(SCC(=O)Nc2ccc(S(=O)(=O)Nc3nccs3)cc2)cc1	13.6%
Fc1ccc(-n2cc(-c3ccccc3)c3c(NN4CCOCC4)ncnc32)cc1	-8.02%
c1ccc(-c2cn(-c3ccccc3)c3ncnc(NCCCN4CCOCC4)c23)cc1	1.78%
CCN=C(N/N=C/c1ccc([N+](=O)[O-])cc1)SC	-6.2%
O=C(CNc1ccccc1C(=O)O)c1ccccc1	-10.8%
Cc1ccc(NC(=O)C/C(N)=N/O)cc1C	72.6%
Cc1ccc(S(=O)(=O)N(C)Cc2ccc(C(=O)NN=C3C4CC5CC(C4)CC3C5)cc2)cc1	-4.86%
Nc1nc(-c2cc3ccccc3o2)cs1	3.5%
Nc1cc(N)cc(-c2nc3ccccc3o2)c1	53%
CNc1ccccc1C(C)(C)c1cc(-c2cccc(OC)c2)no1	3.34%
Cn1/c(=N\NC(=O)C2CCCCC2)sc2ccccc21	4.34%
CCOC(=O)c1c(C)n(C)c2ccc(OC(C)=O)cc12	-1.73%
CCOC(=O)c1c(C)n(C)c2ccc(OCC(N)=O)cc12	0.2%
Cc1nn(C)c(C(=O)N/N=C/c2ccccc2)c1[N+](=O)[O-]	-7.25%
COc1ccc(-n2c(SC3CCOC3=O)nc3ccccc3c2=O)cc1Cl (stereo unspecified)	5.75%
CN1CCN(c2ccc(NC(=O)COc3ccccc3Cl)cc2)CC1	6.62%
COc1cccc(C(C(=O)NC2CCCC2)N(Cc2ccccc2OC)C(=O)c2ccco2)c1 (stereo unspecified)	2.53%
COc1ccc(Nc2oc(COc3ccc(OC)cc3)nc2C#N)cc1	-0.92%
Cc1ccc2cccc(OC(=O)/C=C\c3ccccc3)c2n1	-1.17%
COc1ccccc1/C=C/C(=O)NCc1ccccn1	-4.28%
CN(C(=O)Oc1cccc2cccnc12)c1ccccc1	1.95%
COc1ccccc1/C=C/C(C)=O	-0.82%
